This is part of a sample that, as a whole, favours compounds with a hit. Of some 83,000 tested, about 20% had one in any assay.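 Values shown are percent growth following 48 h exposure of cells in 96-well plates to a single concentration of compound; below 10 was considered active.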 The source made the active and inactive calls.
Experiments:
Assay in all cases: NCI-60 one-dose screen, 48 h (100 = growth as untreated, 0 = no growth, -100 = all killed)
Settings in all cases: 10 µM unless noted
SK-MEL-2 melanoma = system: SK-MEL-2 melanoma
EKVX NSCLC = system: EKVX NSCLC
SN12C renal = system: SN12C renal
UO-31 renal = system: UO-31 renal
TK-10 renal = system: TK-10 renal
ACHN renal = system: ACHN renal
CAKI-1 renal = system: CAKI-1 renal
A498 renal = system: A498 renal
CCRF-CEM leukemia = system: CCRF-CEM leukemia
MOLT-4 leukemia = system: MOLT-4 leukemia
SR leukemia = system: SR leukemia
OVCAR-8 ovarian = system: OVCAR-8 ovarian
OVCAR-5 ovarian = system: OVCAR-5 ovarian
OVCAR-4 ovarian = system: OVCAR-4 ovarian
SK-OV-3 ovarian = system: SK-OV-3 ovarian
IGROV1 ovarian = system: IGROV1 ovarian
OVCAR-3 ovarian = system: OVCAR-3 ovarian
HS 578T breast = system: HS 578T breast
NCI/ADR-RES ovarian = system: NCI/ADR-RES ovarian
RPMI-8226 leukemia = system: RPMI-8226 leukemia

| Compound | growth (SK-MEL-2 melanoma) | growth (EKVX NSCLC) | growth (SN12C renal) | growth (UO-31 renal) | growth (TK-10 renal) | growth (ACHN renal) | growth (CAKI-1 renal) | growth (A498 renal) | growth (CCRF-CEM leukemia) | growth (MOLT-4 leukemia) | growth (SR leukemia) | growth (OVCAR-8 ovarian) | growth (OVCAR-5 ovarian) | growth (OVCAR-4 ovarian) | growth (SK-OV-3 ovarian) | growth (IGROV1 ovarian) | growth (OVCAR-3 ovarian) | growth (HS 578T breast) | growth (NCI/ADR-RES ovarian) | growth (RPMI-8226 leukemia) |
| --- | --- | --- | --- | --- | --- | --- | --- | --- | --- | --- | --- | --- | --- | --- | --- | --- | --- | --- | --- | --- |
| CCOC(=O)c1cnc2c(cnn2CC)c1NN=C(C)C | 40% (inactive) | 93% (inactive) | 105% (inactive) | 68.4% (inactive) | 87.3% (inactive) | 84.1% (inactive) | 100% (inactive) | 68% (inactive) | 92% (inactive) | 81% (inactive) | 65.9% (inactive) | 98.9% (inactive) | 80.3% (inactive) | 96.2% (inactive) | 98.5% (inactive) | 9.1% (active) | 104% (inactive) | 94.5% (inactive) | 83.3% (inactive) | – |
| CC(C)CN(C(=O)c1ccc(Cl)cc1)c1c(N)n(CC(C)C)c(=O)[nH]c1=O | 96.4% (inactive) | 106% (inactive) | 87.8% (inactive) | 98.2% (inactive) | 125% (inactive) | 101% (inactive) | 50.2% (inactive) | 108% (inactive) | 93.1% (inactive) | 97.2% (inactive) | 64.1% (inactive) | 93.8% (inactive) | – | 107% (inactive) | 26.8% (inactive) | – | 115% (inactive) | 84.8% (inactive) | 101% (inactive) | 84.8% (inactive) |
| O=C(O)c1cn(C2CC2)c2cc(N3CCN(C(=O)C[n+]4cccc5ccccc54)CC3)c(F)cc2c1=O | 72.5% (inactive) | 102% (inactive) | 33.1% (inactive) | 67.1% (inactive) | 100% (inactive) | 61% (inactive) | 81.3% (inactive) | 99.4% (inactive) | -37.5% (active) | 5.51% (active) | 15.6% (inactive) | 74.1% (inactive) | 100% (inactive) | 54.5% (inactive) | 106% (inactive) | 92.7% (inactive) | – | 84.9% (inactive) | 93.8% (inactive) | 61.1% (inactive) |
| O=C1c2ccccc2C(=O)c2c(NCCN=Cc3ccccc3O)cccc21 | 108% (inactive) | 56% (inactive) | 50.3% (inactive) | 39.3% (inactive) | 68.5% (inactive) | 30.9% (inactive) | -10.3% (active) | 35.1% (inactive) | 59% (inactive) | -16.4% (active) | -33.2% (active) | 21% (inactive) | – | 72.1% (inactive) | 56.9% (inactive) | 51.9% (inactive) | 72.3% (inactive) | 43.4% (inactive) | 59.9% (inactive) | 78.8% (inactive) |
| COc1cc(NCCN(CC(C)C)C2CCCC2)c2ncccc2c1 | 89.2% (inactive) | 95.2% (inactive) | 93.1% (inactive) | 83.7% (inactive) | 109% (inactive) | 82.2% (inactive) | 97.1% (inactive) | 75% (inactive) | 121% (inactive) | 90.9% (inactive) | 82.6% (inactive) | 84.9% (inactive) | – | 36.6% (inactive) | 97.7% (inactive) | 86.8% (inactive) | 83.1% (inactive) | 84.2% (inactive) | 86.6% (inactive) | 99.2% (inactive) |
| COc1ccc(/C=C2\COc3ccc(-c4ccccc4)cc3C2=O)cc1O | -29.6% (active) | 105% (inactive) | 30.8% (inactive) | 40.6% (inactive) | 67.7% (inactive) | 47.3% (inactive) | 126% (inactive) | 55.6% (inactive) | -30.6% (active) | -18.2% (active) | -10.8% (active) | 13.1% (inactive) | – | 80.5% (inactive) | 57.6% (inactive) | 7.03% (active) | 2.7% (active) | -1.69% (active) | 22.6% (inactive) | -21.6% (active) |
| CCOC(=O)C1CC(=O)c2cc(OC)c(OC)cc2C1 (stereo not given) | 107% (inactive) | 114% (inactive) | 100% (inactive) | 93.6% (inactive) | 126% (inactive) | 107% (inactive) | 120% (inactive) | 129% (inactive) | 84.6% (inactive) | 94.3% (inactive) | 89.6% (inactive) | 103% (inactive) | 101% (inactive) | 96.8% (inactive) | 106% (inactive) | – | 110% (inactive) | 112% (inactive) | 98.5% (inactive) | 82.3% (inactive) |
| COc1cc(/C=C2\C(=O)N(Cc3ccc(Cl)cc3)c3ccccc32)cc(OC)c1OC | 90.2% (inactive) | 88.8% (inactive) | 24.9% (inactive) | 26.6% (inactive) | 20.5% (inactive) | 40.6% (inactive) | 24.6% (inactive) | 26.2% (inactive) | -3.04% (active) | 8.46% (active) | -5.2% (active) | – | 65.9% (inactive) | 47.7% (inactive) | 79.3% (inactive) | 9.22% (active) | – | -14.3% (active) | 21.4% (inactive) | -31.7% (active) |
| COc1ccc(/C=N/NC(=O)c2cccc3cc[nH]c23)cc1O | 52.3% (inactive) | 32.1% (inactive) | 53.9% (inactive) | 60.4% (inactive) | 47.1% (inactive) | 57.9% (inactive) | 46.5% (inactive) | 74.5% (inactive) | 0.582% (active) | 38.2% (inactive) | – | 48.8% (inactive) | 87.8% (inactive) | 49.6% (inactive) | 26.1% (inactive) | 36.4% (inactive) | 1.58% (active) | 15.2% (inactive) | -7.64% (active) | -19.4% (active) |
| c1cnc2nc3c(cc2c1)oc1ccccc13 | 101% (inactive) | 102% (inactive) | 94.8% (inactive) | 68.3% (inactive) | 107% (inactive) | 93.3% (inactive) | 80% (inactive) | 69.3% (inactive) | 90.9% (inactive) | 92.8% (inactive) | 80.7% (inactive) | 100% (inactive) | – | 103% (inactive) | 121% (inactive) | 97.2% (inactive) | 115% (inactive) | 102% (inactive) | 100% (inactive) | 94.1% (inactive) |
| Brc1ccc(C2CC(c3cccc(Nc4ccncc4)c3)=NN2c2ccccc2)cc1 (stereo not given) | 102% (inactive) | 95.7% (inactive) | 81.2% (inactive) | 74.6% (inactive) | 94.4% (inactive) | 91.3% (inactive) | 81.1% (inactive) | 80.2% (inactive) | 63.2% (inactive) | 47.3% (inactive) | 4.53% (active) | 77.6% (inactive) | – | 70.3% (inactive) | 84.4% (inactive) | 58.3% (inactive) | 80% (inactive) | 90.9% (inactive) | 79.2% (inactive) | 50.5% (inactive) |
| CCOC(=O)c1ccc(Nc2ccnc(SCC(=O)c3ccc(C#N)cc3)n2)cc1 | 71.1% (inactive) | 73.4% (inactive) | 73.8% (inactive) | 48% (inactive) | 90.4% (inactive) | 80% (inactive) | 57.1% (inactive) | 50.2% (inactive) | 17.5% (inactive) | 16.3% (inactive) | 54.1% (inactive) | 22.8% (inactive) | – | 65.2% (inactive) | 101% (inactive) | 79% (inactive) | – | 92.1% (inactive) | 41.5% (inactive) | 20.4% (inactive) |
| COc1ccc(-c2nn(Cc3ccccc3)c3c2-c2oncc2CC3)cc1OC | 125% (inactive) | 67% (inactive) | 85.8% (inactive) | 75% (inactive) | 84.1% (inactive) | 90.9% (inactive) | 81.8% (inactive) | 57.4% (inactive) | 98.3% (inactive) | 67.2% (inactive) | 63.2% (inactive) | 89% (inactive) | – | 86.8% (inactive) | 137% (inactive) | 124% (inactive) | 113% (inactive) | – | 82.6% (inactive) | 98.5% (inactive) |
| CCCCc1ccc(Nc2nnc(SCC(=O)NC(=O)NCC)s2)cc1 | 90.8% (inactive) | 110% (inactive) | 97% (inactive) | 84.4% (inactive) | 107% (inactive) | 101% (inactive) | 115% (inactive) | 96.6% (inactive) | 78.8% (inactive) | 100% (inactive) | 9.38% (active) | 74.1% (inactive) | 96.8% (inactive) | 104% (inactive) | 195% (inactive) | – | 104% (inactive) | 60.6% (inactive) | 103% (inactive) | 85% (inactive) |
| CC1=CC2(C)/C=C(C)/C=C\CC(O)/C=C3/C=CC(=C4C(=O)OC2(CC1C)C4=O)OC3 (stereo not given) | -89.2% (active) | 34.8% (inactive) | -40.8% (active) | -53% (active) | -86.8% (active) | -94.7% (active) | -89.5% (active) | 55.3% (inactive) | -39.4% (active) | -35.1% (active) | – | 0.804% (active) | -57.9% (active) | -40.6% (active) | 94.6% (inactive) | -49.1% (active) | -100% (active) | -34% (active) | -61.8% (active) | -23.8% (active) |
| S=c1[nH]cccc1-c1nnc2n1Nc1nc3ccccc3cc1CS2 | 104% (inactive) | 97.1% (inactive) | 98.8% (inactive) | 70.2% (inactive) | 105% (inactive) | 93.3% (inactive) | 82.8% (inactive) | 111% (inactive) | 105% (inactive) | 104% (inactive) | 95.7% (inactive) | 98% (inactive) | 96% (inactive) | 101% (inactive) | 82.1% (inactive) | 90.7% (inactive) | – | 96.4% (inactive) | 98.2% (inactive) | 99.2% (inactive) |
